Data from PubChem BioAssay (Tox21).
Inconclusive results are not listed. Where a call stands in place of a potency, no number is given. The source holds several records for some structures; these can differ, active in one and inactive in another. Active and inactive are the calls of the source. Unless noted, the call rests on the fitted dose curve.

Assays:
[1] = Nuclear factor erythroid 2-related factor 2/antioxidant responsive element (Nrf2/ARE) small molecule agonists: qHTS cell viability counter screen in human keratinocytes (AID 1919968; active means well fitted curve in the direction sought with a large enough effect in the repeat runs; an effect the other way counts as inactive or inconclusive; further: nearly all actives have a fitted effect of over 55% in size; further: potency means the concentration at half of the fitted maximal effect)
Method in brief: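 In human HaCaT keratinocytes stably expressing an ARE-driven luciferase, compound exposure lasted 23 h at 37 C under 5% CO2. Viable cells are quantified with a protease-based fluorogenic reagent (CellTiter-Fluor) read 1 h after addition.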

[2] = Nuclear factor erythroid 2-related factor 2/antioxidant responsive element (Nrf2/ARE) small molecule agonists: luciferase reporter gene qHTS assay in human keratinocytes (AID 1919969); further: nearly all actives have a fitted effect of over 35% in size
[3] = molecular target: Gonadotropin-releasing hormone receptor (Homo sapiens) (UniProt P30968); experiment: Human gonadotropin-releasing hormone receptor (GnRHR) small molecule agonists, calcium flux assay in GnRHR-HEK293 cells (AID 1920063); further: nearly all actives have a fitted effect of over 35% in size
Method in brief: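 Intracellular calcium rise is the read-out: engineered human GnRHR HEK293 cells, dye-loaded, are exposed to DMSO-dissolved compounds and fluorescence at Ex/Em 480/540 is tracked for 3 min.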

[4] = molecular target: KiSS-1 receptor (Homo sapiens) (UniProt Q969F8); experiment: Human kisspeptin (KISS1R) small molecule agonists, calcium flux assay in KISS1R-HEK293 cells (AID 1920064; active means well fitted curve in the direction sought with a large enough effect in the repeat runs; an effect the other way counts as inactive or inconclusive)
Method in brief: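 Concentration-response testing used 15 concentrations in triplicate on human KISS1R-expressing HEK293 cells. Calcium-dependent fluorescence (Ex/Em 480/540) was followed kinetically for 3 min after compound transfer.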

[5] = G protein-coupled receptor (GPCR) small molecule agonists, calcium flux assay: HEK293 wild type cell line counter screen (AID 1920065)
Method in brief: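 Fluorescence intensity signals activation. After overnight (18 h) culture and a 1 h calcium dye load at 37 C, compounds are added by pin tool and the plate read at 480/540 nm for 3 min in 1 s steps.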

[6] = p53 small molecule agonists, cell-based qHTS assay with human liver microsomes (AID 1963577);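 further: p53 response element beta-lactamase reporter cells with liver microsomes plus NADPH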
Method in brief: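 Reporter activation was measured by LiveBLAzer fluorescence intensity in p53RE-bla cells, which had been exposed to compounds for 16 h at 37 C alongside 0.5 mg/mL human liver microsomes and 0.5 mg/mL NADPH (final concentrations).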

[7] = p53 small molecule agonists, cell-based qHTS assay with rat liver microsomes (AID 1963578)
Method in brief: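 Compound in DMSO added to p53RE-bla cells 5 h post-plating; rat microsomes/NADPH 0.5 mg/mL final; 16 h, 37 C; LiveBLAzer 2 h RT.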

[8] = p53 small molecule agonists, cell-based qHTS assay with human liver microsomes: qHTS cell viability counter screen (AID 1963579); further: nearly all actives have a fitted effect of over 45% in size; further: potency means the concentration at half of the fitted maximal effect
Method in brief: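 HLM-supplemented (0.5 mg/mL final) and NADPH-supplemented (0.5 mg/mL final) p53RE-bla cultures, 4,000 cells per well, were dosed with compounds in DMSO for 16 h at 37 C; luminescent ATP detection (CellTiter-Glo, 30 min, room temperature) quantified surviving cells.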

[9] = p53 small molecule agonists, cell-based qHTS assay: qHTS cell viability counter screen (AID 1963581); further: nearly all actives have a fitted effect of over 45% in size
Method in brief: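 Luminescence from CellTiter-Glo, reflecting ATP content, serves as the cytotoxicity measure; it is taken after the 2 h reporter substrate step in HCT-116 p53RE-bla cells dosed for 16 h at 37 C.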

[10] = p53 small molecule agonists, cell-based qHTS assay (AID 1963582; active means well fitted activation curve with a large enough effect in the signal ratio in the repeat runs, not every such curve was filed as active; the % refers to the signal ratio)
Method in brief: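 After plating, p53RE-bla cells sat 5 h in the incubator; compounds or DMSO vehicle were pinned in; a 16 h incubation at 37 C followed; FRET substrate was added and, 2 h later at RT, fluorescence was measured.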

[11] = molecular target: 5-hydroxytryptamine receptor 2A (Homo sapiens) (UniProt P28223); experiment: 5-hydroxytryptamine receptor 2A (HTR2A) small molecule antagonists, cell-based qHTS assay (AID 1963586); further: nearly all actives have a fitted effect of over 45% in size
Method in brief: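 CHO cells stably expressing human HTR2A were plated for 18 h at 37 C, then loaded with calcium dye for 1 h. Compounds were preincubated 5 min at room temperature before DOI (4 nM solution) was added. Kinetic fluorescence was read for 3 min.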

[12] = molecular target: 5-hydroxytryptamine receptor 2A (Homo sapiens) (UniProt P28223); experiment: 5-hydroxytryptamine receptor 2A (HTR2A) small molecule agonists, cell-based qHTS assay (AID 1963587); further: nearly all actives have a fitted effect of over 30% in size
Method in brief: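 HTR2A-CHO cells, plated 18 h at 37 C/5% CO2, dye-loaded 1 h at 37 C; compounds in DMSO added by pin tool (agonist mode). Intracellular calcium flux read as kinetic fluorescence on FDSS over 2 min at 1 s intervals.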

[13] = molecular target: Muscarinic acetylcholine receptor M1 (Homo sapiens) (UniProt P11229); experiment: Cholinergic receptor muscarinic 1 (CHRM1) small molecule antagonists, cell-based qHTS assay (AID 1963588); further: nearly all actives have a fitted effect of over 40% in size
Method in brief: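 Compounds were tested at 15 concentrations in three independent runs. Dye-loaded CHRM1-CHO cells were exposed 5 min at room temperature before stimulation by acetylcholine added at 50nM. Intracellular calcium was read kinetically on FDSS for 3 min.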

[14] = molecular target: Muscarinic acetylcholine receptor M1 (Homo sapiens) (UniProt P11229); experiment: Cholinergic receptor muscarinic 1 (CHRM1) small molecule agonists, cell-based qHTS assay (AID 1963589); further: nearly all actives have a fitted effect of over 35% in size
Method in brief: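 Fluorescent calcium dye reports M1 activation in stably transfected CHO cells. Compounds, 15 concentrations, added after 1 h dye loading at 37 C; kinetic reading at 1 sec intervals.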

[15] = cAMP Responsive Elements (CRE) small molecule agonists, cell-based qHTS assay (AID 1963590)
Method in brief: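 Compound exposure lasted 3 h at 37 C/5% CO2 in CRE-bla HEK 293T cells grown in assay medium with 10% dialyzed FBS and 25 mM HEPES. Reporter signal came from LiveBLAzer B/G FRET substrate, 2 h, room temperature.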

[16] = cAMP Responsive Elements (CRE) small molecule antagonists, cell-based qHTS assay (AID 1963591; active means well fitted inhibition curve with a large enough effect in the signal ratio in the repeat runs, not every such curve was filed as active; the % refers to the signal ratio)
Method in brief: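 Stimulation used NKH477 at a final 0.25 uM for 3 h in compound-treated CRE-bla HEK293T cells, seeded 18 h beforehand. Reporter activity was measured with LiveBLAzer B/G FRET substrate after 2 h at room temperature.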

[17] = molecular target: Beta-2 adrenergic receptor (Homo sapiens) (UniProt P07550); experiment: Adrenergic beta2 receptor (ADRB2) small molecule antagonists, cell-based qHTS assay (AID 1963592); further: series mostly up to about 92 µM; nearly all actives have a fitted effect of over 50% in size
Method in brief: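 Assay format: CHO-ADRB2 cells, 18-20hr seeding at 37C/5% CO2, then compound plus 1nM isoproterenol agonist mix for 0.5hr RT. Homogeneous time-resolved fluorescence cAMP detection after 1hr, expressed as 665/615 nm ratio.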

[18] = molecular target: D(2) dopamine receptor (Homo sapiens) (UniProt P14416); experiment: Dopamine D2 receptor (DRD2) small molecule agonists, cell-based qHTS assay (AID 1963594); further: nearly all actives have a fitted effect of over 35% in size
Method in brief: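 HEK293 cells stably expressing DRD2 were cultured 24 h at 37 C, then given Ro20-1724 (0.1 mM final) and compounds for 10 min at room temperature. NKH477 (200nM) was then added for 30 min. cAMP was read by HTRF.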

[19] = molecular target: D(2) dopamine receptor (Homo sapiens) (UniProt P14416); experiment: Dopamine D2 receptor (DRD2) small molecule antagonists, cell-based qHTS assay (AID 1963595; active means well fitted inhibition curve with a large enough effect in the signal ratio in the repeat runs, with a control signal flat; the % refers to the signal ratio)
Method in brief: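 Human DRD2 antagonist qHTS measuring cAMP by HTRF. The cells are exposed to compound for 10 min, then to NKH477 (200 nM) and quinpirole (12 nM) for 30 min at RT, with Ro20-1724 (0.1 mM) present throughout.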

[20] = p53 small molecule agonists, cell-based qHTS assay with rat liver microsomes: qHTS cell viability counter screen (AID 1963580); further: nearly all actives have a fitted effect of over 45% in size
Method in brief: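 Luminescent ATP readout (CellTiter-Glo, 30 min at room temperature) reports viability of p53RE-bla HCT-116 cells after 16 h at 37 C with test compounds under metabolic activation by rat liver microsomes and NADPH at 0.5 mg/mL final each.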

Chain of Beta-2 adrenergic receptor (Homo sapiens) (P07550 whole entry, looked up): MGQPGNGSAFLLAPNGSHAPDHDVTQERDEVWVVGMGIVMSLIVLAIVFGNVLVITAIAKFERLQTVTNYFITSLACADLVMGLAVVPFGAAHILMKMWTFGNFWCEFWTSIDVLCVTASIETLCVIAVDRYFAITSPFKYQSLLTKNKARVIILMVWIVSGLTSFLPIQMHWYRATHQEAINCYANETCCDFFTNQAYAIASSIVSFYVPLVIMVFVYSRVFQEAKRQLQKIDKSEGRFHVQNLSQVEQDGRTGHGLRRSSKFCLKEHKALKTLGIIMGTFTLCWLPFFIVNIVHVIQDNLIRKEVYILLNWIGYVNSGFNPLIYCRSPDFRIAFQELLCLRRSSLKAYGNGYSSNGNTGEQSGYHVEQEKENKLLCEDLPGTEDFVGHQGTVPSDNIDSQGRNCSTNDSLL
Chain of D(2) dopamine receptor (Homo sapiens) (P14416 whole entry, looked up): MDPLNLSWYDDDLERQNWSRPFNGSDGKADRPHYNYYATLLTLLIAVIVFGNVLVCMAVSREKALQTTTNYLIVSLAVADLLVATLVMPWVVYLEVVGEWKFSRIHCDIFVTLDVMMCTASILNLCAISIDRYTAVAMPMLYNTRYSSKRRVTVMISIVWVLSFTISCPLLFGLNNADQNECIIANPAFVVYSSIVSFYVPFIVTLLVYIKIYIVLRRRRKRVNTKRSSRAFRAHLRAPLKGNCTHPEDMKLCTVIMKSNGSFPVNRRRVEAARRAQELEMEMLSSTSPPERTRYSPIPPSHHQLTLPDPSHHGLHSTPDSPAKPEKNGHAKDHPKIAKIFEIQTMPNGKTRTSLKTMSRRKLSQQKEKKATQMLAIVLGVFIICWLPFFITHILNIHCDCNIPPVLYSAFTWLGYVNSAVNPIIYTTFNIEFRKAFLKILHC
Chain of Muscarinic acetylcholine receptor M1 (Homo sapiens) (P11229 whole entry, looked up): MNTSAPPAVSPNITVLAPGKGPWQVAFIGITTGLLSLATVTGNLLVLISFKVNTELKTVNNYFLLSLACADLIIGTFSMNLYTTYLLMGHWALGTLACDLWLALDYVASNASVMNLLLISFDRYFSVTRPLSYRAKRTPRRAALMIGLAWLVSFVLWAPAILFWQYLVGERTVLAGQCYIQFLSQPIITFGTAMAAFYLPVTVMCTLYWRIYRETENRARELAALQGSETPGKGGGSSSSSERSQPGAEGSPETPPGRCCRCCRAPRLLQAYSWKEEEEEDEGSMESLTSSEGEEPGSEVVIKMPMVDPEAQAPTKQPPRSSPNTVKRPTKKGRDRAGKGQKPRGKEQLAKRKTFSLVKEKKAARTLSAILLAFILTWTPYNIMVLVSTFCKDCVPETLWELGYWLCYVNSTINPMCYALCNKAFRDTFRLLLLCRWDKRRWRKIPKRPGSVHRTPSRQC
Chain of Gonadotropin-releasing hormone receptor (Homo sapiens) (P30968 whole entry, looked up): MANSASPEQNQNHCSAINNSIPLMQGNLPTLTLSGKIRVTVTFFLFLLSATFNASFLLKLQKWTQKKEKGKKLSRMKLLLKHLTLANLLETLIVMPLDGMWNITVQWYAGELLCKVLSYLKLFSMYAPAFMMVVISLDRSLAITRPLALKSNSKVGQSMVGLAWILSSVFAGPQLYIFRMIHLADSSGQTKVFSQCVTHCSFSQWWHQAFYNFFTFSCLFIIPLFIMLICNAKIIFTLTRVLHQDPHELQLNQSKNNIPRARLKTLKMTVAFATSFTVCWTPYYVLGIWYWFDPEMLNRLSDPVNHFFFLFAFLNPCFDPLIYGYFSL
Chain of KiSS-1 receptor (Homo sapiens) (Q969F8 whole entry, looked up): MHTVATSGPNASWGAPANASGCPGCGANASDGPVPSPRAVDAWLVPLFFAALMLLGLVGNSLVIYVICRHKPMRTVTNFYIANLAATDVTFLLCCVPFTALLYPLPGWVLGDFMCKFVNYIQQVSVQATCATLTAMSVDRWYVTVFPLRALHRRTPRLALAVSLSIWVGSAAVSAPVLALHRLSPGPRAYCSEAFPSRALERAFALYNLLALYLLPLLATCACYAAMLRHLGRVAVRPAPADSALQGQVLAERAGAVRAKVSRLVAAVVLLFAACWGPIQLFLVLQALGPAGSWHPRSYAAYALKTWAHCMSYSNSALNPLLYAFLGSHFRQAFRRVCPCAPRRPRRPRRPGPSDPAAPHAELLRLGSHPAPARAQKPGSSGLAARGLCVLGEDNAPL
Chain of 5-hydroxytryptamine receptor 2A (Homo sapiens) (P28223 whole entry, looked up): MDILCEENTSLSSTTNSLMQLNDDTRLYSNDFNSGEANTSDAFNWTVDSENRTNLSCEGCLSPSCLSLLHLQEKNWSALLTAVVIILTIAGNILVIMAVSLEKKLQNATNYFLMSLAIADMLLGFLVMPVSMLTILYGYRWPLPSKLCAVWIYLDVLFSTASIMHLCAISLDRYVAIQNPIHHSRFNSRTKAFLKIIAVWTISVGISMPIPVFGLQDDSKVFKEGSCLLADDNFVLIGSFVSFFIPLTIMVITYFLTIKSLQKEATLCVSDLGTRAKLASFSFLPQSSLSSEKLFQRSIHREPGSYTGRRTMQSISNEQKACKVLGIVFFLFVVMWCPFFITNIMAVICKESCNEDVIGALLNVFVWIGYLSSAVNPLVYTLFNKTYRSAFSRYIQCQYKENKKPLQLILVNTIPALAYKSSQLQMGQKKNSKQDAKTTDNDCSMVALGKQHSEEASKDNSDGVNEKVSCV

| Structure (SMILES) | Potency [1] | Potency [2] | Potency [3] | Potency [4] | Potency [5] | Potency [6] | Potency [7] | Potency [8] | Potency [9] | Potency [10] | Potency [11] | Potency [12] | Potency [13] | Potency [14] | Potency [15] | Potency [16] | Potency [17] | Potency [18] | Potency [19] | Potency [20] |
| --- | --- | --- | --- | --- | --- | --- | --- | --- | --- | --- | --- | --- | --- | --- | --- | --- | --- | --- | --- | --- |
| CC(C)CCO | inactive | inactive | inactive | inactive | inactive | inactive | inactive | inactive | inactive | inactive | inactive | inactive | inactive | inactive | inactive | inactive | inactive | inactive | inactive |  |
| Cc1c(N)cccc1C(F)(F)F | inactive | inactive | inactive | inactive | inactive | inactive | inactive | inactive | inactive | inactive | inactive | inactive | inactive | inactive | inactive | inactive | inactive | inactive | inactive |  |
| O=C(O)[C@@H](O)[C@H](O)[C@H](O)[C@@H](O)C(=O)O | inactive | inactive | inactive | inactive | inactive | inactive | inactive | inactive | inactive | inactive | inactive | inactive | inactive | inactive | inactive | inactive | inactive | inactive | inactive |  |
| CC[C@]12CCCN3CCc4c(n(c5ccccc45)[C@@](O)(C(=O)OC)C1)[C@@H]32 | inactive | inactive | inactive | inactive | inactive | inactive | inactive | inactive |  |  | inactive |  | inactive | inactive |  | inactive | inactive | inactive | inactive | inactive |
| NCCC(O)(P(=O)(O)O)P(=O)(O)O | inactive | inactive | inactive | inactive | inactive | inactive | inactive | inactive |  |  | inactive | inactive | inactive | inactive | inactive | inactive | inactive | inactive | inactive | inactive |
| C=CCCCCCCCC | inactive | inactive | inactive | inactive | inactive | inactive | inactive | inactive | inactive | inactive | inactive | inactive | inactive | inactive | inactive | inactive | inactive | inactive | inactive |  |
| Cc1ccc(C(=O)c2cc(O)c(O)c([N+](=O)[O-])c2)cc1 | 30.6 µM (active) | inactive | inactive | inactive | inactive | inactive | inactive | 45.8 µM (active) and inactive |  | inactive | inactive | inactive | inactive | inactive |  |  | inactive | inactive | inactive | inactive |
| O=C1OC(CN2CCOCC2)CN1/N=C/c1ccc([N+](=O)[O-])o1 (configuration not stated) | inactive | inactive | inactive | inactive | inactive | inactive | inactive | inactive |  |  | inactive |  | inactive | inactive | inactive | inactive | inactive | inactive | inactive | inactive |
| O=S(=O)(O)CCN1CCN(CCO)CC1 | inactive | inactive | inactive | inactive | inactive | inactive | inactive | inactive | inactive | inactive | inactive | inactive | inactive | inactive | inactive |  | inactive | inactive | inactive |  |
| CCO/C([O-])=N/c1c[n+](N2CCOCC2)no1 | inactive | inactive | inactive | inactive | inactive | inactive | inactive | inactive | inactive | inactive | inactive | inactive | inactive | inactive | inactive | inactive | inactive |  | inactive |  |
| O=C(O)c1ccccc1S | inactive | inactive | inactive | inactive | inactive | inactive | inactive | inactive | inactive | inactive | inactive | inactive | inactive | inactive | inactive | inactive | inactive | inactive | inactive |  |
| Cn1ccnc1 | inactive | inactive | inactive | inactive | inactive | inactive | inactive | inactive | inactive | inactive | inactive | inactive | inactive | inactive | inactive | inactive | inactive | inactive | inactive |  |
| CCC(=O)OC(C)c1ccccc1 (configuration not stated) | inactive | inactive | inactive | inactive | inactive | inactive | inactive | inactive |  | inactive | inactive | inactive | inactive | inactive | inactive |  | inactive | inactive | inactive | inactive |
| CCOc1ncc(F)c(=O)[nH]1 | inactive | inactive | inactive | inactive | inactive | inactive | inactive | inactive |  | inactive | inactive | inactive |  | inactive |  | inactive |  | inactive | inactive | inactive |
